The text below walks through data of PubChem BioAssay AID694 (Emory University Molecular Libraries Screening Center, 2007).

For this assay, the target named is Estrogen receptor (Homo sapiens) (UniProt P03372). Description: ERα coactivator peptide binding inhibitors, primary screen, biochemical, LOPAC library, TR-FRET (AID 694).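 Note: receptor was agonist-bound with estradiol present during the assay.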 The settings on record: TR-FRET ERalpha-coactivator peptide binding, stronger effect = higher value. (Time-resolved FRET reads energy transfer from a long-lived donor to a nearby acceptor.)

Molecules are shown by their SMILES. About 25 (2%) of roughly 1,300 compounds were called active. The rule behind the calls is not given here. Shown is part of a subset that was picked to be rich in actives.

Estrogen receptor (Homo sapiens), sequence (P03372 whole entry, looked up): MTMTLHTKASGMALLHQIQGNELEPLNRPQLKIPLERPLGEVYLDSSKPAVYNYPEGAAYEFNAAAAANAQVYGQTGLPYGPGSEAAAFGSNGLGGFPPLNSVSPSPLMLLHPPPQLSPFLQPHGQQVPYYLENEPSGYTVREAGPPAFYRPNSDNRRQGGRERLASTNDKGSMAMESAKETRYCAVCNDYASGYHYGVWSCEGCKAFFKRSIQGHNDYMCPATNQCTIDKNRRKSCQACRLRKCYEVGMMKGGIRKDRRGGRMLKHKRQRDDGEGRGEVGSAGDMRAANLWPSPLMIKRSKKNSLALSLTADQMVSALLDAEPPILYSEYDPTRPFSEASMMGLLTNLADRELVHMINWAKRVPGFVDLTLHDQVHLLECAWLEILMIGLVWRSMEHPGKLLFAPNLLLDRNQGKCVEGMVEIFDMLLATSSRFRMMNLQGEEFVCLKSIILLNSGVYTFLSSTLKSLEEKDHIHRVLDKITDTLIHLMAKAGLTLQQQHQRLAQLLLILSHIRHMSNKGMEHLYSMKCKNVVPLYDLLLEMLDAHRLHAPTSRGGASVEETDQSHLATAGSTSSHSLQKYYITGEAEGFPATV

With `CC(C)[N+](C)(CCOC(=O)C1c2ccccc2Oc2ccccc21)C(C)C`, the inhibition (usually the change of the read-out against control, counted positive when it falls) reads like this: (at 45 µM) 7.96% (inactive); (inhibition, at 15 µM) 8.56%.
In the same order, the values of `CC[N+](CC)(CC)CC(=O)Nc1c(C)cccc1C` are -2.22% (inactive) and 1.79%.
Taken in the same sequence, the figures for `CSC(N)=NCCC[C@H](N)C(=O)O` were 0.58% (inactive) and -0.49%.
Take `COc1cc2c(cc1O)CC[C@@H]1[C@@H]2CC[C@]2(C)[C@@H](O)CC[C@@H]12`: the inhibition by setting is: (at 45 µM) 1.97% (inactive); (inhibition, at 15 µM) 3.36%.
In the same order, the values of `CN(C)CCCO[C@@H]1[C@H]2OC(C)(C)O[C@H]2O[C@@H]1C(O)CO` (some centres not stated) are 6.83% (inactive) and -5.23%.
In the same order, the values of `CCOC(=O)c1cnc2c(cnn2CC)c1NN=C(C)C` are 1.01% (inactive) and -4.69%.
Taken in the same sequence, the figures for `NC(=S)NCCCC(N)C(=O)O` (configuration not stated) were -4.72% (inactive) and 3.62%.
In the case of `CCN1/C(=C/C(C)=O)Sc2ccc(OC)cc21`, the inhibition is, setting by setting: (at 45 µM) 0.62% (inactive); (inhibition, at 15 µM) -1.25%.
`NS(=O)(=O)c1cccc2c1c([N+](=O)[O-])cc1nc(O)c(O)nc12`: the inhibition reads like this: (at 45 µM) -0.73% (inactive); (inhibition, at 15 µM) -5.25%.
As for `CN(C)CCOC(c1ccccc1)c1ccccc1`, the inhibition is 0% (inactive) (at 45 µM) and 1.48% (inhibition, at 15 µM).
Taken in the same sequence, the figures for `Cc1nc(N=Nc2ccc(C(=O)O)cc2)c(COP(=O)(O)O)c(C=O)c1O` were 6.52% (inactive) and -0.22%.
Turning to `O=Nc1ccc2oc(=O)ccc2c1`, the inhibition is, setting by setting: (at 45 µM) 0.4% (inactive); (inhibition, at 15 µM) 0.59%.
Taken in the same sequence, the figures for `Cc1nc(N=Nc2ccc(S(=O)(=O)O)cc2S(=O)(=O)O)c(COP(=O)(O)O)c(C=O)c1O` were -1.62% (inactive) and 2.87%.
Taken in the same sequence, the figures for `CC1=C(CC(=O)O)c2cc(F)ccc2/C1=C\c1ccc(S(C)(=O)=O)cc1` were 2.44% (inactive) and 2.34%.
Taken in the same sequence, the figures for `OCCN1CCN(CC/C=C2/c3ccccc3Sc3ccc(C(F)(F)F)cc32)CC1` were 3.87% (inactive) and 3.25%.
For the compound `NC(N)=N[C@@H](CCC(=O)O)C(=O)O`, the inhibition runs as follows: (at 45 µM) -1.09% (inactive); (inhibition, at 15 µM) 5.9%.
As to `CC[C@@H](C)[C@H]1O[C@]2(CC[C@@H]1C)C[C@@H]1C[C@@H](C/C=C(\C)[C@@H](O[C@H]3C[C@H](OC)[C@@H](O[C@H]4C[C@H](OC)[C@@H](O)[C@H](C)O4)[C@H](C)O3)[C@@H](C)/C=C/C=C3\CO[C@@H]4[C@H](O)C(C)=C[C@@H](C(=O)O1)[C@]34O)O2`, the inhibition runs as follows: (at 45 µM) -0.86% (inactive); (inhibition, at 15 µM) 3.41%.
In the same order, the values of `O=C1c2c(O)cc(O)cc2OC(c2ccc(O)c(O)c2)C1O` (configuration not stated) are 7.88% (inactive) and 5.23%.
In the same order, the values of `CN(C)CCN(Cc1cccs1)c1ccccn1` are 0.3% (inactive) and 3.28%.
Taken in the same sequence, the figures for `C=CC[C@H](N)C(=O)O` were -2.53% (inactive) and -5.06%.
Take `Nc1nc(Cl)nc2c1ncn2[C@@H]1O[C@H](COP(=O)(O)OP(=O)(O)OP(=O)(O)O)[C@H](O)C1O` (some centres not stated): the inhibition (at 45 µM) is -8.59% (inactive) and the inhibition (inhibition, at 15 µM) turned out to be -0.94%.
Taken in the same sequence, the figures for `C[N+](C)(C)CCC(=O)c1cccc2ccccc12` were 4.57% (inactive) and 3.36%.
Taken in the same sequence, the figures for `O=C(O)Cc1ccc(O)c(O)c1` were 13.3% (inactive) and 9.47%.
In the case of `CC(CCc1ccc(O)cc1)NCCc1ccc(O)c(O)c1` (configuration not stated), the inhibition (at 45 µM) is -5.5% (inactive) and the inhibition (inhibition, at 15 µM) is 1.1%.
Consider `S=C(S)OC1CC2CC1C1CCCC21` (configuration not stated), for which the inhibition (at 45 µM) was -5.42% (inactive) and the inhibition (inhibition, at 15 µM) worked out at 6.45%.
Taken in the same sequence, the figures for `CCCCC#Cc1nc(N)c2ncn([C@@H]3O[C@H](C(=O)NCC)[C@@H](O)[C@H]3O)c2n1` were -0.57% (inactive) and 5.8%.
In the case of `O=S(=O)(c1cccc2c(Cl)cccc12)N1CCCNCC1`, the inhibition reads like this: (at 45 µM) -6.25% (inactive); (inhibition, at 15 µM) -1.24%.
In the same order, the values of `N=c1ccn2c(n1)OC1[C@@H](O)[C@@H](CO)O[C@H]12` (some centres not stated) are -2.34% (inactive) and 1.25%.
In the same order, the values of `N#C/C(=C\c1ccc(O)c(O)c1)C(=O)NCCCNC(=O)/C(C#N)=C/c1ccc(O)c(O)c1` are 51.7% (inactive) and 37.2%.
With `NC(C(=O)N[C@@H]1C(=O)N2C(C(=O)O)=C(Cl)CS[C@H]12)c1ccccc1` (some centres not stated), the inhibition was -11.2% (inactive) (at 45 µM) and -2.54% (inhibition, at 15 µM).
In the same order, the values of `Cc1cc(N)c2ccccc2[n+]1CCCCCCCCCCCCCC[n+]1c(C)cc(N)c2ccccc21` are 73.8% [fluorescence artefact?] (active) and 65.9%.
Taken in the same sequence, the figures for `COc1ccc(CCNC[C@@H](O)c2ccc(O)cc2)cc1OC` were 1.27% (inactive) and 1.3%.
Turning to `CC(=O)NCCc1ccc(O)c(O)c1`, the inhibition reads like this: (at 45 µM) -22% (inactive); (inhibition, at 15 µM) -4.7%.
Taken in the same sequence, the figures for `OC[C@H]1O[C@@H](n2cnc3c(NC4CCCC4)ncnc32)C(O)[C@H]1O` (some centres not stated) were -0.88% (inactive) and 3.03%.
In the case of `CC(=O)NCCc1c[nH]c2ccc(O)cc12`, the inhibition runs as follows: (at 45 µM) -5.1% (inactive); (inhibition, at 15 µM) 4.29%.
Taken in the same sequence, the figures for `CC#C[C@]1(O)CC[C@H]2[C@@H]3CCC4=CC(=O)CCC4=C3[C@@H](c3ccc(N(C)C)cc3)C[C@@]21C` were 4.52% (inactive) and 1.37%.
